The nature of experiment [1]: qHTS assay to test for compound auto fluorescence at 535 nm (green) in HEK293 cells (AID 720680). For orientation: In qHTS, concentration-response curves come from the screen itself.
The nature of experiment [2]: qHTS assay to test for compound auto fluorescence at 460 nm (blue) in HEK293 cell free culture (AID 720681). A digest of the protocol:
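Compounds were added to cell-free DMEM with 10% FBS and fluorescence read directly. The blue channel used 405 nm excitation and 460 nm emission, with triamterene as the reference fluorophore.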

A short description of experiment [3]: qHTS assay to test for compound auto fluorescence at 535 nm (green) in HEK293 cell free culture (AID 720682). The gist of the method: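 DMEM + 10% FBS, cell-free; cpd or DMSO pinned in; Ex485/Em535 read; output as fluorescein-equivalent signal.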
A short description of experiment [4]: qHTS assay to test for compound auto fluorescence at 590 nm (red) in HEK293 cell free culture (AID 720683). The gist of the method:
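Cell-free wells of DMEM with 10% FBS received compound, and intrinsic fluorescence was read at excitation/emission 540/590 nm. Values expressed as equivalence to Rose Bengal sodium.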

Experiment [5] is described as follows: qHTS assay to test for compound auto fluorescence at 590 nm (red) in HepG2 cell free culture (AID 720684). The gist of the method:
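Compound was pinned into wells holding MEM with 10% FBS and no cells, and red fluorescence was read at Ex/Em 540/590 nm. Signal is expressed as auto fluorescence equivalency relative to Rose Bengal sodium.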

The nature of experiment [6]: qHTS assay to test for compound auto fluorescence at 460 nm (blue) in HepG2 cell free culture (AID 720685). The gist of the method: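 Compound (23 nL) or DMSO pinned into cell-free MEM with 10% FBS; blue fluorescence read at 405/460 nm excitation/emission, expressed as auto-fluorescence equivalency to triamterene.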
A short description of experiment [7]: qHTS assay to test for compound auto fluorescence at 535 nm (green) in HepG2 cell free culture (AID 720686).
Experiment [8] is described as follows: qHTS assay to test for compound auto fluorescence at 460 nm (blue) in HepG2 cells (AID 720687). A digest of the protocol: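 HepG2 cells in MEM with 10% FBS, attached overnight at 37 C, were exposed to compound or DMSO for 1 hr at 37 C, 5% CO2. Blue fluorescence was read at 405/460 nm, with triamterene as reference fluorophore.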
In experiment [9] the target is Glucocorticoid receptor (Homo sapiens) (UniProt P04150). In words: qHTS assay to identify small molecule agonists of the glucocorticoid receptor (GR) signaling pathway (AID 720691; active = well fitted activation curve with a large enough effect in the signal ratio in the repeat runs, not every such curve was filed as active; the % refers to the signal ratio). To be noted: GR-bla HeLa, beta-lactamase reporter ratio, 18 h; activation: at 62.4 µM (top of the series). The gist of the method:
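Beta-lactamase reporter activity, read as fluorescence intensity, was measured in GR-bla HeLa cells exposed to compounds for 18 h at 37 C and then loaded with LiveBLAzer B/G FRET substrate for 2 h at room temperature.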

For experiment [10] the target is unchanged. In words: qHTS assay to identify small molecule antagonists of the glucocorticoid receptor (GR) signaling pathway (AID 720692; active = well fitted inhibition curve with a large enough effect in the signal ratio in the repeat runs, not every such curve was filed as active; the % refers to the signal ratio). A digest of the protocol:
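Fluorescence from cleaved LiveBLAzer B/G FRET substrate reports GRE-driven beta-lactamase in HeLa cells; compounds are tested against 5 nM dexamethasone (final) over 18 h at 37 C, substrate incubation 2 h at room temperature.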

Experiment [11] can be described thus: qHTS assay to identify small molecule antagonists of the glucocorticoid receptor (GR) signaling pathway - cell viability counter screen (AID 720693). Note: nearly all actives have a fitted effect of over 55% in size.
Experiment [12] can be described thus: qHTS assay for identifying genotoxic compounds that show differential cytotoxicity against isogenic chicken DT40 cell lines with known DNA damage response pathways - wild type cell line (AID 743012). Note: nearly all actives have a fitted effect of over 60% in size. Note: potency is the fitted concentration of half-maximal effect. The gist of the method:
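Quantitative HTS on parental DT40 cells: 40 h compound treatment at 37 C/5% CO2, with viability then determined by CellTiter-Glo luminescence. Values serve as the DNA repair-proficient reference for differential cytotoxicity.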

Experiment [13] is described as follows: qHTS assay for identifying genotoxic compounds that show differential cytotoxicity against isogenic chicken DT40 cell lines with known DNA damage response pathways - Rev3 mutant cell line (AID 743014). Note: nearly all actives have a fitted effect of over 55% in size. Note: potency is the fitted concentration of half-maximal effect.
Experiment [14] in a line: qHTS assay for identifying genotoxic compounds that show differential cytotoxicity against isogenic chicken DT40 cell lines with known DNA damage response pathways - Rad54/Ku70 mutant cell line (AID 743015). Note: nearly all actives have a fitted effect of over 60% in size. Note: potency is the fitted concentration of half-maximal effect.
Experiment [15] is described as follows: qHTS assay to identify small molecule antagonists of the androgen receptor (AR) signaling pathway - cell viability counter screen (AID 743033; note: nearly all actives have a fitted effect of over 45% in size; note: potency is the fitted concentration of half-maximal effect).
Experiment [16] concerns the target Androgen receptor (Homo sapiens) (UniProt P10275). Description: qHTS assay to identify small molecule antagonists of the androgen receptor (AR) signaling pathway (AID 743035; active = well fitted inhibition curve with a large enough effect in the signal ratio in the repeat runs, not every such curve was filed as active; the % refers to the signal ratio; note: potency is the fitted concentration of half-maximal effect). A digest of the protocol: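 Cell line: GeneBLAzer AR-UAS-bla GripTite (HEK293). Stimulus: R1881 added after compound. Exposure: 16 h, 37C, 5% CO2. Readout: LiveBLAzer B/G FRET fluorescence after 2 h at room temperature.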

The target is the same in experiment [17]. Description: qHTS assay to identify small molecule agonists of the androgen receptor (AR) signaling pathway (AID 743036; active = well fitted activation curve with a large enough effect in the signal ratio in the repeat runs, with a control signal flat, not every such curve was filed as active; the % refers to the signal ratio). The gist of the method:
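Screening used 2,000 AR-bla HEK293 cells per well, treated 16 h at 37C with test compounds in DMSO alongside positive and DMSO-only controls; beta-lactamase activity was then read by LiveBLAzer B/G FRET fluorescence after 2 h at room temperature.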

The target is the same in experiment [18]. In words: qHTS assay to identify small molecule agonists of the androgen receptor (AR) signaling pathway using the MDA cell line (AID 743040; note: nearly all actives have a fitted effect of over 20% in size; note: potency is the fitted concentration of half-maximal effect). The gist of the method:
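MDA-kb2 breast carcinoma cells carrying MMTV-luciferase (responsive to AR and GR), plated 5 h then treated 16 h with compounds at 37C, 0% CO2. Read-out was ONE-Glo luminescence after 30 min at room temperature.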

The nature of experiment [19]: qHTS assay to identify small molecule antagonists of the androgen receptor (AR) signaling pathway using the MDA cell line - cell viability counter screen (AID 743041; note: nearly all actives have a fitted effect of over 45% in size). A digest of the protocol:
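MDA-kb2 AR-luc cells (MMTV-luciferase, AR/GR responsive) treated with compounds plus R1881 agonist for 16 h at 37C. CellTiter-Fluor added at 15.5 h; fluorescence read after 30 min in the same wells.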

Experiment [20] addresses Androgen receptor (Homo sapiens) (UniProt P10275). Description: qHTS assay to identify small molecule antagonists of the androgen receptor (AR) signaling pathway using the MDA cell line (AID 743042; note: nearly all actives have a fitted effect of over 55% in size). A digest of the protocol: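 MDA-kb2 breast carcinoma cells carrying MMTV-luciferase (AR/GR responsive) were co-treated with compounds and the agonist R1881 for 16 h at 37C. Inhibition read as ONE-Glo luminescence; CellTiter-Fluor fluorescence measured in parallel for cytotoxicity.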

Results filed as inconclusive are left out. The source made the active and inactive calls. Unless noted, calls come from the whole dose curve; as a rule, active = well fitted curve in the direction sought with a large enough effect in the repeat runs; inconclusive = weak or mixed curves; inactive = no such curve, though single readings can be large; an effect the other way counts as inactive or inconclusive.

Androgen receptor (Homo sapiens), sequence (P10275 whole entry, looked up): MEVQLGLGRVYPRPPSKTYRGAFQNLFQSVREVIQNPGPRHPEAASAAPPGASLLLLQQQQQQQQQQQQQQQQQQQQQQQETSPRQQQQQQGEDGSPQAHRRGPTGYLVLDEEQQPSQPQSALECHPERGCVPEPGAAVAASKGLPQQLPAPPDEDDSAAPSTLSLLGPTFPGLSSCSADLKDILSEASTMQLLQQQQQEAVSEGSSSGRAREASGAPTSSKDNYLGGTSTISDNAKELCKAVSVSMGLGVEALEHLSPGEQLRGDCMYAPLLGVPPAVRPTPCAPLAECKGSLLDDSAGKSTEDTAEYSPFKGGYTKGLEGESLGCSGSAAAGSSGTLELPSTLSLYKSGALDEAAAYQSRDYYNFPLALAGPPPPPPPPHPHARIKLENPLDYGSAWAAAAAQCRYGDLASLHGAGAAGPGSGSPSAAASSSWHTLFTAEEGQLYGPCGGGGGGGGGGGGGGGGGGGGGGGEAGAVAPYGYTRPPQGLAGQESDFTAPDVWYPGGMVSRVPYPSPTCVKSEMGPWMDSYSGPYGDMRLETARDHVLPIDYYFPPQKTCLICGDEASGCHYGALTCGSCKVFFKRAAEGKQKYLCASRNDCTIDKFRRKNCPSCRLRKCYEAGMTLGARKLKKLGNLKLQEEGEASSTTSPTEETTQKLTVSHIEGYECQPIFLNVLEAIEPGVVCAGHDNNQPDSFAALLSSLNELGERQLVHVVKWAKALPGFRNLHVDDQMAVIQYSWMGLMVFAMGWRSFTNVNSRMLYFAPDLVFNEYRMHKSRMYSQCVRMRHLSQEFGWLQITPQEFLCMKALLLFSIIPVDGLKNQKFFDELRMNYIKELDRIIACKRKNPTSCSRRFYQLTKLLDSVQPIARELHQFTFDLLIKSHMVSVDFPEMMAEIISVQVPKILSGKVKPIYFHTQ
Glucocorticoid receptor (Homo sapiens), sequence (P04150 whole entry, looked up): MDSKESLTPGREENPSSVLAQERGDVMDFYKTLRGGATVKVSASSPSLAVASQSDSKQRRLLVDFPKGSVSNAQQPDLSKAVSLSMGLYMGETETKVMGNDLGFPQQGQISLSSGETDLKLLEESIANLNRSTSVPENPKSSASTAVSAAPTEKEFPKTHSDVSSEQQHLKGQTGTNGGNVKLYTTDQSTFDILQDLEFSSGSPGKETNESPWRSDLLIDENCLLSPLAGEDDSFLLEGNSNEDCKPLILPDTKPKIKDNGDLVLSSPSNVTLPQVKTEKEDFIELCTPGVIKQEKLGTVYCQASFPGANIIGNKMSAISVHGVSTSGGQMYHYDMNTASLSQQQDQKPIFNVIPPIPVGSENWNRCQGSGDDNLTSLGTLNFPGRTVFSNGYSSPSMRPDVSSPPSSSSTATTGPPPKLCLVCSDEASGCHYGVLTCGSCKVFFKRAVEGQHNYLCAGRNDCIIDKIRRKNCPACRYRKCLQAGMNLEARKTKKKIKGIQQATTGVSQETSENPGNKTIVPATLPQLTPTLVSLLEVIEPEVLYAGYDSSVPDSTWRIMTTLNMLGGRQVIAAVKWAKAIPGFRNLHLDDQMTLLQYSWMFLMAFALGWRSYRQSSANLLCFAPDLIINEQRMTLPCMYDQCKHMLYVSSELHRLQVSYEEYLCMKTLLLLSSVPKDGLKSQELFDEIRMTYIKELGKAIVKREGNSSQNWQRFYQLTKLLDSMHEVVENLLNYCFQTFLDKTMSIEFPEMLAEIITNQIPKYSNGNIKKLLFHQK

Consider `CCOC(=O)COc1ccc2c(C)c(CCN(CC)CC)c(=O)oc2c1`, for which the Potency result in experiment [1], in experiment [2], in experiment [3], in [4], in experiment [5] and in [7] was “inactive” each time. Moreover, the Potency result in experiment [9], in [10], in [11], in experiment [12], in experiment [13] and in [14] was “inactive” in each case. Moreover, the Potency entry in experiment [15], in [16], in [17], in experiment [18], in experiment [19] and in experiment [20] was “inactive” in each case. Moreover, the compound was classed as inactive in experiment [6] and in experiment [8].
On to `C/C(=C(\CCOC(=O)c1ccccc1)SS/C(CCOC(=O)c1ccccc1)=C(/C)N(C=O)Cc1cnc(C)nc1N)N(C=O)Cc1cnc(C)nc1N`, for which the Potency result in experiment [1], in experiment [2], in experiment [3], in experiment [4], in [5] and in experiment [7] was “inactive” throughout. For the same compound, the Potency result in experiment [9], in [10], in [11], in [15] and in experiment [19] was “inactive” in each case. Besides, the outcome in [6] and in [8] was inactive. For the same compound, the Potency in [12] is 10600 nM (active); in experiment [13] it was 23700 nM (active); in experiment [14] it was 26600 nM (active).
As to `O=C(O)C1=C(CSc2nnnn2CS(=O)(=O)O)CS[C@@H]2[C@H](NC(=O)[C@H](O)c3ccccc3)C(=O)N12`, the Potency result in experiment [1], in [2], in experiment [3], in [4], in experiment [5] and in experiment [7] was “inactive” each time. Further, the Potency entry in experiment [9], in experiment [10], in [11], in experiment [12], in [13] and in [14] was “inactive” each time. For the same compound, the Potency result in [15], in experiment [16], in experiment [17], in experiment [19] and in [20] was “inactive” each time. For the same compound, the outcome in experiment [6] and in experiment [8] was inactive. Besides, the Potency in experiment [18] was 26600 nM (active).
Turning to `CC1(C)S[C@@H]2[C@H](NC(=O)C(C(=O)Oc3ccc4c(c3)CCC4)c3ccccc3)C(=O)N2[C@H]1C(=O)O` (some centres undefined), the Potency result in experiment [1], in experiment [2], in [3], in [4], in experiment [5] and in [7] was “inactive” throughout. For the same compound, the Potency result in experiment [9], in [10], in [11], in [12], in experiment [13] and in experiment [14] was “inactive” each time. Moreover, the Potency result in experiment [15], in experiment [16], in [17], in experiment [18], in experiment [19] and in experiment [20] was “inactive” throughout. Besides, the result in experiment [6] and in [8] was inactive.
As to `CC(=O)O[C@H]1C(=O)[C@@]2(C)[C@H]([C@H](OC(=O)c3ccccc3)[C@]3(O)C[C@H](OC(=O)[C@H](O)[C@@H](NC(=O)c4ccccc4)c4ccccc4)C(C)=C1C3(C)C)[C@]1(OC(C)=O)CO[C@@H]1C[C@@H]2O`, the Potency result in experiment [1], in experiment [2], in [3], in experiment [4], in [5] and in experiment [7] was “inactive” throughout. The Potency entry in experiment [9], in experiment [10], in experiment [11], in experiment [18], in experiment [19] and in experiment [20] was “inactive” throughout. Further, the call in [6] and in experiment [8] was inactive. The Potency was 10.6 nM (active) in experiment [12]; 9.4 nM (active) in experiment [13]; 13.3 nM (active) in experiment [14]; 952 nM (active) in experiment [15]; 16.9 nM (active) in experiment [16].
`NCc1ccccc1CC(=O)N[C@@H]1C(=O)N2C(C(=O)O)=C(CSc3nnnn3CC(=O)O)CS[C@H]12`: the Potency entry in experiment [1], in [2], in experiment [3], in experiment [4], in experiment [5] and in experiment [7] was “inactive” each time. Further, the Potency entry in [9], in [10], in [11], in experiment [12], in experiment [13] and in experiment [14] was “inactive” throughout. The compound was called inactive in [6] and in [8].

The values above are taken from PubChem BioAssay (Tox21).
